Results reported in ChEMBL document CHEMBL1201862, “PubChem BioAssay data set” (2004).
Hit rate of the full screen: of about 400,000 compounds, about 2,100 (0.53%) were called active. Roughly 14% stayed inconclusive and do not appear here. How the calls were made is not given here. The full list was thinned out, with actives kept by preference.

What follows are molecules tested against Ataxin-2 (Homo sapiens) (UniProt Q99700) (assay: qHTS for Inhibitors of ATXN expression.).
Chain of Ataxin-2 (Homo sapiens) (Q99700 whole entry): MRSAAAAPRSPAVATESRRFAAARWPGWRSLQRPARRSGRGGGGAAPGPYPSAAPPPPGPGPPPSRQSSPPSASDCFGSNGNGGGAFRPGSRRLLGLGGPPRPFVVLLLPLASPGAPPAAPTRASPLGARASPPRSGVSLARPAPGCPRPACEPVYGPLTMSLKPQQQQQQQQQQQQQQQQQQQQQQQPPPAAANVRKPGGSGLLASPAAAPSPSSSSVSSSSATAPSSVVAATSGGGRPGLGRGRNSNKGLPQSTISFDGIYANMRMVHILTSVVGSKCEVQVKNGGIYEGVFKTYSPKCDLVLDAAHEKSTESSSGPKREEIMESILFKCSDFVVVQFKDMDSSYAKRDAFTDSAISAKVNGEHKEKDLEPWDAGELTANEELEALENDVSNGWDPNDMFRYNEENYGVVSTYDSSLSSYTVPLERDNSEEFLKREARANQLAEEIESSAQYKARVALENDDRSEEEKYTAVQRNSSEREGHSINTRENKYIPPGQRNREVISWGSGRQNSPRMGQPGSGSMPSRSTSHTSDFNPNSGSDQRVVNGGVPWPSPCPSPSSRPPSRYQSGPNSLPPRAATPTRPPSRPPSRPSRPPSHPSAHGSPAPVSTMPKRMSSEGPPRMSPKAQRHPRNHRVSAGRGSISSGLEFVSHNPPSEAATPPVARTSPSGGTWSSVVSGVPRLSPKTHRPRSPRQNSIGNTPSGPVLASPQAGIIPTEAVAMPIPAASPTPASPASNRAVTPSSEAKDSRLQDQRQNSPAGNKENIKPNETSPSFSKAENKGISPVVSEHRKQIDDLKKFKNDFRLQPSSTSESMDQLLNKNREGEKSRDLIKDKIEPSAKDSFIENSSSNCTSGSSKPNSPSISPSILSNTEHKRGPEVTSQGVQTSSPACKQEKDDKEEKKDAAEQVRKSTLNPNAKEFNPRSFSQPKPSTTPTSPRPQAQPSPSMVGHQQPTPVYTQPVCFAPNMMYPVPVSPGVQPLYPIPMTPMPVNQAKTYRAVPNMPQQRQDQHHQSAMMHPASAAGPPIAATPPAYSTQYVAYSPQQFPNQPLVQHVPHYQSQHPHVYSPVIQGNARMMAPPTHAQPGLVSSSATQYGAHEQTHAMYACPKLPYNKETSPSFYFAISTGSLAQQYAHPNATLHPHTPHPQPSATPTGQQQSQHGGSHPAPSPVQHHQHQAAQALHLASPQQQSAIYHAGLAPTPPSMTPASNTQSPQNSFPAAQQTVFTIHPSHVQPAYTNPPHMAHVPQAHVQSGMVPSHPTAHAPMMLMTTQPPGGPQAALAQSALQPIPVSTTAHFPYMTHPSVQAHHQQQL
Type: functional
In the case of CCOC(=O)C1=CN(CC2CCCO2)C=C(C(=O)OCC)C1c1ccccc1C(F)(F)F (configuration not stated), the Potency is reported as “inactive”. In the case of O=C1/C(=C\NCc2ccccn2)c2ccccc2C(=O)N1c1ccccc1Cl, the Potency is reported as “inactive”. With CCOc1ccc(NC(=O)CC(NC(C)=O)c2ccccc2)cc1S(=O)(=O)N1CCCC1 (configuration not stated) the Potency was “inactive”. In the case of CCOC(=O)C1=NOC2(C1)C(=O)Nc1ccc(OC(F)(F)F)cc12 (configuration not stated), the Potency is reported as 39.8 µM (active). CN(CC(=O)Nc1ccccc1Cl)C(=O)CN1C(=O)NC(c2ccccc2)(c2ccccc2)C1=O was tested, and the Potency was “inactive”. CC1=CC(=O)C=C/C1=C(/c1ccc(O)cc1C)c1ccccc1S(=O)(=O)O was tested, and the Potency was “inactive”. Nc1nc(-c2sc3nc4c(cc3c2N)CCCC4)nc(N2CCOCC2)n1 was tested, and the Potency was “inactive”. In the case of C=C1[C@@H](O)[C@H](CC(C)C)N(Cc2ccccc2Br)S1(=O)=O, the Potency is reported as 28.2 µM (active). With O=c1cc(CN2CCOCC2)c2cc(Cl)c(O)cc2o1 the Potency was “inactive”. In the case of Brc1ccc(N/N=C(/N=Nc2nn[nH]n2)c2ccccc2)cc1, the Potency is reported as 35.5 µM (active). In the case of CCn1c(COc2cccc(C)c2)nnc1SCC(=O)NC1CCCC1, the Potency is reported as “inactive”. With CC(=O)Nc1ccc(S(=O)(=O)NC(C)C(=O)NCC(c2ccco2)N2CCCCC2)cc1 (configuration not stated) the Potency was “inactive”. For CCOc1ccc(C(=O)C2CCN(C(=O)c3ccc([N+](=O)[O-])cc3)CC2)cc1, the Potency was “inactive”. For CC(=O)c1ccc(-c2cnc3c(NC=O)cc(-c4ccccc4Oc4ccccc4)cn23)cc1, the Potency was “inactive”. For Nc1ccc2nn(-c3ccc(F)cc3)nc2c1, the Potency was “inactive”. With CC(C)C(=O)Nc1ccc(C(=O)N/N=C/c2cc(Br)cc(Br)c2O)cc1 the Potency was “inactive”. For Cc1ccc(S(=O)(=O)c2cc3cc(Br)ccc3oc2=O)cc1, the Potency was “inactive”. In the case of O=C(O)c1ccc(CNCc2ccccc2F)cc1, the Potency is reported as “inactive”. In the case of Fc1cccc(Cc2c(-c3ccco3)nc3ccc(Br)cn23)c1, the Potency is reported as 39.8 µM (active). For Clc1ccc2c(N/N=C/c3cccc(Br)c3)ccnc2c1, the Potency was 25.1 µM (active). With CC(OC(=O)Cn1cnc2c1c(=O)n(C)c(=O)n2C)C(=O)Nc1ccc(Cl)cc1 (configuration not stated) the Potency was “inactive”. In the case of O=C(Cn1cnc2ccccc21)Nc1cccc([N+](=O)[O-])c1, the Potency is reported as “inactive”. In the case of CCC(=O)c1cc2c(C)cc(=O)oc2c(C)c1OC(C)=O, the Potency is reported as “inactive”. For Cc1ccc(C#N)c(SCC(=O)Nc2nccs2)n1, the Potency was “inactive”. Cc1ccccc1-c1ccc(/C=C2/SC(N3CCOCC3)=NC2=O)o1 was tested, and the Potency was “inactive”. With O=C(Nc1ccccc1)Nc1sccc1-c1nc2ccccc2s1 the Potency was “inactive”. With O=S(=O)(NCC1CCN(Cc2ccccc2)CC1)c1ccccc1C(F)(F)F the Potency was “inactive”.
